# In all, about 290,000 compounds went through this assay and about 890 (0.31%) were called active. No stated cut-off is given here; in the data, active means inhibition mostly above about 52% (no sharp cut-off); inactive means mostly below about 76%. For the sample, actives were picked, then their nearest neighbours and some compounds at random.
# Assay: inhibitors of HIV fusion peptide binding, primary screen, biochemical, uHTS, fluorescence dequenching (AID 1986)
# Details: cell-free peptide binding, 30 min, stronger effect = higher value
# [1] = measured here: repeat confirmation average inhibition, at 18.6 µM
Structure (SMILES),inhibition (at 20 µM),inhibition [1]
O=C(O)C1Nc2c(O)cc(Cl)c([N+](=O)[O-])c2C2C=CCC12 (centres undefined),66.8% (inactive),41%
Oc1ccc(N=C/C=C/c2cccc(Br)c2)cc1-c1nc2ccccc2s1,61.8% (inactive),5.5%
CC(C)c1ccc(N(CC(=O)NCc2ccc(F)cc2)C(=O)c2csnn2)cc1,-1.1% (inactive),–
Cc1ccc(O)c(C(=O)c2cc(C#N)c(=O)n(-c3nccs3)c2)c1,143% (inactive),–
CN(C)[C@@H]1C(=O)C(C(=O)NCN2CCCC2)=C(O)[C@@]2(O)C(=O)C3=C(O)c4c(O)cccc4[C@@](C)(O)C3CC12 (some centres undefined),55.1% (active),–
O=C1N/C(=C/c2cccs2)C(=O)N1Cc1ccccc1F,-0.7% (inactive),–
COC(=O)C(Cc1ccccc1)NC(=O)CSc1nc(C)cc(=O)[nH]1 (centres undefined),-1.7% (inactive),–
COc1ccccc1NC(=S)N=Nc1c(O)[nH]c2ccc(Br)cc12,-1.3% (inactive),–
O=C1/C(=C/C=C/c2ccccc2)Oc2c1ccc(O)c2CN1CCN(CCO)CC1,128% (inactive),–
Cc1ccc(NC(=O)CN2C(=O)S/C(=C/c3ccc(-c4cccc(C(=O)O)c4)o3)C2=O)cc1,79.5% (active),–
CCCCOc1ccc(-c2cc(C(F)(F)F)c(C#N)c(SCC(=O)O)n2)cc1,79.3% (active),–
COCCN1C(=O)/C(=C/c2ccc(Oc3ccc([N+](=O)[O-])cn3)c(OC)c2)SC1=Nc1ccccc1,0.3% (inactive),–
Cc1ccc(OCCNS(=O)(=O)c2cccs2)cc1,-0.8% (inactive),–
CCOc1cc(/C=C2\SC(=Nc3ccc(F)cc3)N(c3ccc(F)cc3)C2=O)ccc1OCC(=O)O,41.5% (inactive),–
COc1ccccc1-c1ccc(/C=C2/C=C(CC(C)C)OC2=O)o1,40.1% (inactive),–
COC(=O)c1cc(S(=O)(=O)NCC2CCN(Cc3cccc(Cl)c3)CC2)c[nH]1,-0.3% (inactive),–
CCOC(=O)c1ccc2c(c1)C1C=CCC1C(C(=O)OCC)N2 (centres undefined),19.8% (inactive),–
N#Cc1c(NC(=O)CSc2nc(N)cc(=O)[nH]2)sc2c1CCCC2,0.4% (inactive),–
CCOC(=O)c1ccc2c(c1)C1C=CCC1C(C(=O)O)N2 (centres undefined),66.5% (inactive),40.8%
COc1cc(/C=C2\C(=O)ON=C2c2ccccc2)cc(OC)c1OC,1.4% (inactive),–
CC(=O)Nc1ccc(/C=N/Nc2ccc(C(=O)c3c(C)cc4ccccn34)cc2[N+](=O)[O-])cc1,-5.5% (inactive),–
COc1ccc(S(=O)(=O)/N=C2/NC(=O)/C(=C\c3ccco3)S2)cc1,60.8% (active),–
CCOC(=O)c1c(S(=O)(=O)Nc2ccccn2)c(C)n(C)c1C,2.8% (inactive),–
O=C1N/C(=N/NC(=O)c2cccc3ccccc23)S/C1=C\c1ccccc1OCc1ccccc1,80.3% (active),–
Oc1ccc2nnc3c(Br)cnn3c2c1,82.2% (active),59.6%

# Source: PubChem BioAssay AID1986 (Sanford-Burnham Center for Chemical Genomics, 2009)
